Assay outcomes as filed in PubChem.
Pf growth 48h = P. falciparum growth inhibition at 48 hours (one generation); P. falciparum luciferase growth in erythrocytes, 48 h; Potency, µM (titrated, usually from 28.7 µM), for inactives: at the top dose activity change, negative = inhibition, hits mostly inhibitors; hit rate 5.9% among 310,000; AID 504832; note: potency is the fitted concentration of half-maximal effect
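Compounds are pin-transferred into medium, infected erythrocytes (2% hematocrit, 0.1% parasitemia final) are added, and plates sit one parasite generation at 37 C in 5% CO2. Detection reagent is then added and luminescence measured.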
HCMV antiviral = blocks human cytomegalovirus replication; hit rate 4.5% among 410,000; AID 1259415; HFF cells, HCMV-luciferase reporter, 72 h; hits give low values; activity change, negative = inhibition, % at 57.5 µM; in the data active = activity change below about -60%; inconclusive = no clear call, values can overlap the other calls; inactive = above about -39%
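Two compound doses tested in HFFs infected with HCMV-luciferase, MOI 1 PFU/cell, 72 h at 37C. Lysate luminescence read with OneGlo; data normalized against buffer-only and 10uM Salinomycin inhibitor controls.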
Pf growth 96h = P. falciparum growth inhibition at 96 hour, primary screen for plastid delayed-death inhibitors. P. falciparum luciferase reporter growth, 96 h. AID 504834. Potency, µM (highest dose often 28.7 µM), for the others: top-dose activity change, negative = inhibition, actives largely listed as inhibitors. hit rate 6.9% among 320,000; note: potency is the fitted concentration of half-maximal effect
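Plates of compound plus infected erythrocytes (2% hematocrit, 0.05% parasitemia final) incubate 96 hours, 37 C, 5% CO2. Detection reagent added; reduced luminescence from the parasites' luciferase reporter flags inhibition.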
Lassa entry inh = inhibitors of Lassa virus binding or cell entry; Lassa virus pseudotype entry inhibition, cell reporter; Potency, µM (series often up to 37.9 µM), without a hit: at the top dose activity change, negative = inhibition, hits mostly inhibitors; hit rate 1.2% among 300,000; calls by dose curve; tested in HEK293 cells; note: potency is the fitted concentration of half-maximal effect; nearly all actives have a fitted effect of over 50% in size
HCV inhibitor = HCV inhibition. Huh7.5.1 HCVcc-Cre infection, luciferase reporter, 44 h. hit rate 3.4% among 340,000. Potency, µM (top dose mostly 41.8 µM), without a hit: at the top dose activity change, negative = inhibition, usual class: inhibitors; note: potency is the fitted concentration of half-maximal effect
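A cell-based infection assay in which seeded cells (1,000 per well) receive test compound after 4 h, are inoculated with HCVcc-Cre at approximately 0.5 moi, and are incubated 44 h before luminescence detection.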
MARV entry inh = Marburg virus entry inhibition; Potency, µM (top dose mostly 37.8 µM), for the others: at the top dose activity change, negative = inhibition, hits mostly inhibitors; Marburg virus pseudotyped entry inhibition, cell reporter; hit rate 1.8% among 300,000; AID 540276; calls by dose curve; tested in HEK293 cells; note: potency is the fitted concentration of half-maximal effect
Active calls of the source: *; ? = inconclusive; / = not tested or not shown; [ ] = another dose, or the depositor's remark. The list is not random: actives were taken first. Their share in the collection is about 14%. Unless noted, calls come from the whole dose curve; as a rule, active = well fitted inhibition curve with a large enough effect; inconclusive = small, poorly fitted or top-dose-only effect, or another doubt; inactive = no such curve, though single readings can be large or run the other way. % is set by controls: 0 for no effect and ±100 for the full control effect.

SMILES	Pf growth 48h	HCMV antiviral	Pf growth 96h	Lassa entry inh	HCV inhibitor	MARV entry inh
N#Cc1cc(NC(=O)c2ccc(Cl)cc2)ccc1Sc1ccccc1	/	-83*	/	/	/	/
O=C(Nc1cccc(S(=O)(=O)NC2=NCCC2)c1)c1ccccc1OC(F)F	-9%	9	82%	-3%	4%[8.37 µM]	-8%
CCCCC1=CC2=CC(=O)C(C)(OC(=O)CC)C(=O)C2=CN1Cc1ccc2c(c1)OCO2 (centres undefined)	?	15	?	/	?	-1%
CN(C)C(CNC(=O)c1cccc(S(=O)(=O)N2CC3(C)CC2CC(C)(C)C3)c1)c1ccco1 (centres undefined)	?	-11	17%[5.75 µM]	10%	-2%	?
COC(=O)c1cc(NC(=S)NCc2ccc(Cl)cc2)cc(C(=O)OC)c1	14%	-76*	?	-26%	?	-28%
COc1ccc(NC(=O)COC(=O)c2cc(OC)c(OC)cc2NC(=O)c2ccco2)cc1OC	/	-66*	6%	-15%	-23%	-5%
COc1ccccc1N(C)S(=O)(=O)c1ccc(C(=O)O)cc1	13%	?	-4%	4%[46.1 µM]	6%	19%[46.1 µM]
CC(=O)NC(=S)NNC(=O)CCc1ccccc1	32%[1.15 µM]	-15	?	/	25%	/
Cc1ccc(NC(=O)CN2C(=O)NC3(CCCc4ccccc43)C2=O)c([N+](=O)[O-])c1 (centres undefined)	-15%	-11	1%	/	-13%	/
CCCOC(=O)CSc1nnc2ccc3ccccc3n12	/	13	/	4%[46.1 µM]	/	-1%[46.1 µM]
CCOC(=O)c1sc2nc(N3CCOCC3)c3c(c2c1N)CCN(Cc1ccccc1)C3	?	-31	9.3µM*	16µM*	-5%	?
OC(COCc1ccc2c(c1)OCO2)CN1CCC(Cc2ccccc2)CC1 (centres undefined)	-3%	-28	-7%	-27%	?	-25%
NC(=O)c1ccc(S(=O)(=O)N2CCSCC2)cc1	5%	5	10µM*	3%[46.1 µM]	0%	1%[46.1 µM]
Cc1ccccc1NC(=O)c1ccc(N/N=C/c2ccccc2O)c([N+](=O)[O-])c1	0%	-84*	3%	4%	-26%	1%
CCn1c2ccccc2c2cc(C3C(C#N)=C(C)NC(C)=C3C#N)ccc21	?	0	0%	-16%	11µM*	8%
Cc1ccc(S(=O)(=O)N2CCN(C(=O)N(c3ccccc3)c3ccccc3)CC2)cc1	/	?	?	?	?	18µM*
COC(=O)c1ccc2nc(Nc3nc4ccc(F)cc4s3)sc2c1	41%	-85*	28%	6.3µM*	33%	0.79µM*
C=CCC1(CC=C)CCCN1C(=O)c1cc(COc2cncc(Cl)c2)on1	?	5	?	/	/	/
CC1=NN(c2ccc(C)c(C)c2)C(=O)/C1=C\C=C\c1ccc([N+](=O)[O-])o1	1%	-88*	?	7.1µM*	11µM*	3.5µM*
CC(C)(C)Nc1nc(NC(C)(C)C)nc(-n2ccnc2)n1	1.3µM*	-15	?	-24%	?	?
O=C(NCc1nnnn1-c1ccc(Cl)cc1)C(=O)c1c[nH]c2ccccc12	/	65	/	/	/	/
COC(=O)C1=C(c2cccc(C#N)c2)C[C@@H]2CC[C@H]1N2C(=O)NCc1ccc(F)cc1	?	-11	-8%	/	28%	/
O=C(Nc1c(C(=O)N2CCOCC2)oc2ccccc12)c1ccccc1Cl	-7%	-22	-1%	?	?	3%[46.1 µM]
FC(F)(F)c1ccccc1-n1ccnc1	?	-15	-13%	?	?	?
COc1ccc(-c2csc3nc(-c4ccc(F)cc4)oc(=O)c23)cc1	/	8	/	-6%[46.1 µM]	/	/
SMILES	Pf growth 48h	HCMV antiviral	Pf growth 96h	Lassa entry inh	HCV inhibitor	MARV entry inh
Cc1nn(-c2ccccc2)c(C)c1CN(C)C(=O)c1ccc(S(=O)(=O)NCc2ccco2)cc1	?	-33	?	/	14µM*	/
O=C(CSc1nc2c([nH]c3ccccc32)c(=O)n1-c1ccc(F)cc1)NCc1ccccc1	/	-26	/	14%[46.1 µM]	/	/
Cc1cc(N2CCC(C)CC2)n2nc(C)c(-c3ccccc3)c2n1	13%	22	2%	9%	-19%	8%
COc1ccc(-n2c(C)cc(C(=O)COC(=O)Cc3n[nH]c(=O)c4ccccc34)c2C)cc1	12µM*	?	2.1µM*	?	?	?
Fc1ccccc1-c1csc(=Nc2cccnc2)n1CCCn1ccnc1	7.4µM*	-90*	15µM*	-25%	22µM*	?
COc1ccc(-c2ccc3c(c2)S(=O)(=O)c2cccc(C(=O)NCc4ccccc4Cl)c2C3=O)cc1OC	22%	-1	31%	/	3%	/
COc1cc(NCCCCC(C)N)c2nccc(C)c2c1 (centres undefined)	/	-71*	/	/	/	/
O=C(CCN1C(=O)/C(=C/c2cccs2)SC1=S)N1CCCCC1	?	-40	22%	?	-29%	?
COC(=O)c1ccc2nc(NC(=O)C(C)(C)C)sc2c1	64%	-63*	124%	1.1µM*	?	?
CC(C)NC(=O)C1(C)CCN1C(=O)C1(c2ccccc2)CC1 (centres undefined)	/	5	/	/	/	/
CN1CC(c2ccc(Cl)c(Cl)c2)[C@@]2(COc3ccccc3C2=O)[C@@]12C(=O)Nc1ccccc12 (some centres undefined)	3.3µM*	-9	2.1µM*	?	11µM*	?
O=C(Cn1ncn2c(cc3cc(F)ccc32)c1=O)NC1CCCCC1	/	-3	/	/	/	-15%[46.1 µM]
Cc1ccc(C(O)(C(=O)NNc2ccccn2)c2ccc(C)cc2)cc1	-15%	?	?	-9%	-17%	-6%[46.1 µM]
COc1cccc(OC)c1OCCCOc1ccc([N+](=O)[O-])cc1Cl	-7%	?	-2%	9%	?	?
O=C(Nc1ccccc1N1CCOCC1)c1cc2c(s1)CCCCC2	14%	-34	35%	?	-6%	?
CC1CCCCN1C(=O)CSc1nnc(-c2ccco2)o1 (centres undefined)	123%	58	5.2µM*	?	-2%	-2%[46.1 µM]
Cc1ccccc1NC(=O)OCc1cccnc1Sc1ccc(Cl)cc1	?	-39	?	?	?	12%
COc1ccc(-c2cc(NCc3ccc(C)cc3)n3cnnc3n2)cc1	/	-20	/	?	/	?
Cc1c(Cl)cccc1NC(=S)NNc1ncc(C(F)(F)F)cc1Cl	/	-102*	9.3µM*	?	?	21µM*
